Data: PubChem BioAssay AID1159580 (chemical genetic matrix, 2015)
Screen size: about 5,500 compounds; about 2,000 (36%) were called active. Inconclusive results (about 18%) are left out. No stated cut-off is given here; in the data, active means normalized growth mostly below about 0.91 (no sharp cut-off); inconclusive means no clear call, values can overlap the other calls; inactive means mostly above about 0.92. This is one part of the list.

Assay: chemical genetic growth profiling, strain panel (AID 1159580);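 further: tested at 20 µM; growth read once vehicle control cultures reached saturation at 30 °C; 1 = growth at the plate median or of vehicle wells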
Conditions: growth OD

Measured: normalized growth

CC1CC2C3CCC4=CC(=O)C=C[C@]4(C)[C@@]3(F)[C@@H](O)C[C@]2(C)[C@@]1(O)C(=O)CO (stereo partly drawn)
inactive: S. cerevisiae deletion strains, locus YAL013W, strain DEP1, stronger effect = lower value 0.995 | S. cerevisiae deletion strains, locus YAL021C, strain ccr4, stronger effect = lower value 0.974 | S. cerevisiae deletion strains, locus YAL026C, strain drs2, stronger effect = lower value 0.987 | S. cerevisiae deletion strains, locus YAL030W, strain snc1, stronger effect = lower value 0.96 | S. cerevisiae deletion strains, locus YBL061C, strain skt5, stronger effect = lower value 0.99 | S. cerevisiae deletion strains, locus YBR009C, strain hhf1, stronger effect = lower value 1.03 | S. cerevisiae deletion strains, locus YBR021W, strain FUR4, stronger effect = lower value 0.984 | S. cerevisiae deletion strains, locus YBR023C, strain chs3, stronger effect = lower value 0.983 | S. cerevisiae deletion strains, locus YBR171W, strain sec66, stronger effect = lower value 0.982 | S. cerevisiae deletion strains, locus YBR229C, strain ROT2, stronger effect = lower value 0.989 | S. cerevisiae deletion strains, locus YBR231C, strain swc5, stronger effect = lower value 1.06 | S. cerevisiae deletion strains, locus YBR279W, strain paf1, stronger effect = lower value 1 | S. cerevisiae deletion strains, locus YCL011C, strain gbp2, stronger effect = lower value 0.954 | S. cerevisiae deletion strains, locus YCL016C, strain dcc1, stronger effect = lower value 0.978 | S. cerevisiae deletion strains, locus YCL029C, strain bik1, stronger effect = lower value 0.979 | S. cerevisiae deletion strains, locus YCL061C, strain MRC1, stronger effect = lower value 0.995 | S. cerevisiae deletion strains, locus YCL069W, strain vba3, stronger effect = lower value 0.995 | S. cerevisiae deletion strains, locus YCR088W, strain abp1, stronger effect = lower value 0.996 | S. cerevisiae deletion strains, locus YDL005C, strain med2, stronger effect = lower value 0.973 | S. cerevisiae deletion strains, locus YDL035C, strain GPR1, stronger effect = lower value 1.03 | S. cerevisiae deletion strains, locus YDL040C, strain nat1, stronger effect = lower value 0.975 | S. cerevisiae deletion strains, locus YDL074C, strain BRE1, stronger effect = lower value 0.979 | S. cerevisiae deletion strains, locus YDL101C, strain DUN1, stronger effect = lower value 0.976 | S. cerevisiae deletion strains, locus YDL185W, strain tfp1, stronger effect = lower value 0.982 | S. cerevisiae deletion strains, locus YDL192W, strain arf1, stronger effect = lower value 0.974 | S. cerevisiae deletion strains, locus YDR001C, strain nth1, stronger effect = lower value 0.988 | S. cerevisiae deletion strains, locus YDR069C, strain doa4, stronger effect = lower value 0.979 | S. cerevisiae deletion strains, locus YDR101C, strain arx1, stronger effect = lower value 0.984 | S. cerevisiae deletion strains, locus YDR137W, strain rgp1, stronger effect = lower value 0.987 | S. cerevisiae deletion strains, locus YDR159W, strain sac3, stronger effect = lower value 1.01 | S. cerevisiae deletion strains, locus YDR162C, strain NBP2, stronger effect = lower value 1.02 | S. cerevisiae deletion strains, locus YDR195W, strain ref2 0.99 | S. cerevisiae deletion strains, locus YDR297W, strain sur2, stronger effect = lower value 0.995 | S. cerevisiae deletion strains, locus YDR318W, strain mcm21, stronger effect = lower value 0.983 | S. cerevisiae deletion strains, locus YDR334W, strain swr1, stronger effect = lower value 0.976 | S. cerevisiae deletion strains, locus YDR335W, strain msn5, stronger effect = lower value 0.984 | S. cerevisiae deletion strains, locus YDR388W, stronger effect = lower value 0.968 | S. cerevisiae deletion strains, locus YDR392W, strain spt3, stronger effect = lower value 0.904 | S. cerevisiae deletion strains, locus YDR502C, strain sam2, stronger effect = lower value 0.991 | S. cerevisiae deletion strains, locus YEL003W, strain gim4, stronger effect = lower value 0.963 | S. cerevisiae deletion strains, locus YEL037C, strain rad23, stronger effect = lower value 0.976 | S. cerevisiae deletion strains, locus YEL061C, strain CIN8 (second series), stronger effect = lower value 0.988 | S. cerevisiae deletion strains, locus YEL061C, strain CIN8, stronger effect = lower value 0.994 | S. cerevisiae deletion strains, locus YER015W, strain faa2, stronger effect = lower value 0.991 | S. cerevisiae deletion strains, locus YER016W, strain bim1, stronger effect = lower value 0.95 | S. cerevisiae deletion strains, locus YER110C, stronger effect = lower value 0.958 | S. cerevisiae deletion strains, locus YER111C, strain swi4, stronger effect = lower value 0.983 | S. cerevisiae deletion strains, locus YER155C, strain BEM2 (second series), stronger effect = lower value 1.03 | S. cerevisiae deletion strains, locus YER155C, strain BEM2, stronger effect = lower value 0.984 | S. cerevisiae deletion strains, locus YER167W, strain BCK2, stronger effect = lower value 1 | S. cerevisiae deletion strains, locus YFR010W, strain ubp6, stronger effect = lower value 1.01 | S. cerevisiae deletion strains, locus YGL078C, strain dbp3, stronger effect = lower value 0.971 | S. cerevisiae deletion strains, locus YGL086W, strain mad1, stronger effect = lower value 0.98 | S. cerevisiae deletion strains, locus YGL167C, strain pmr1, stronger effect = lower value 0.983 | S. cerevisiae deletion strains, locus YGL173C, strain kem1, stronger effect = lower value 0.979 | S. cerevisiae deletion strains, locus YGL227W, strain vid30, stronger effect = lower value 0.999 | S. cerevisiae deletion strains, locus YGL240W, strain doc1, stronger effect = lower value 1.01 | S. cerevisiae deletion strains, locus YGL248W, strain PDE1, stronger effect = lower value 0.98 | S. cerevisiae deletion strains, locus YGL253W, strain hxk2, stronger effect = lower value 0.974 | S. cerevisiae deletion strains, locus YGR135W, strain pre9, stronger effect = lower value 0.969 | S. cerevisiae deletion strains, locus YGR229C, strain SMI1, stronger effect = lower value 1.02 | S. cerevisiae deletion strains, locus YGR252W, strain gcn5, stronger effect = lower value 1.02 | S. cerevisiae deletion strains, locus YHR013C, strain ard1, stronger effect = lower value 0.954 | S. cerevisiae deletion strains, locus YHR027C, strain rpn1, stronger effect = lower value 0.992 | S. cerevisiae deletion strains, locus YHR030C, strain SLT2, stronger effect = lower value 0.99 | S. cerevisiae deletion strains, locus YHR079C, strain IRE1 (second series), stronger effect = lower value 0.965 | S. cerevisiae deletion strains, locus YHR094C, strain hxt1, stronger effect = lower value 0.97 | S. cerevisiae deletion strains, locus YHR129C, strain ARP1, stronger effect = lower value 0.993 | S. cerevisiae deletion strains, locus YHR142W, strain chs7, stronger effect = lower value 0.959 | S. cerevisiae deletion strains, locus YHR200W, strain rpn10, stronger effect = lower value 0.983 | S. cerevisiae deletion strains, locus YIL066C, strain RNR3, stronger effect = lower value 1 | S. cerevisiae deletion strains, locus YIL073C, strain SPO22, stronger effect = lower value 0.972 | S. cerevisiae deletion strains, locus YIL125W, strain kgd1, stronger effect = lower value 0.963 | S. cerevisiae deletion strains, locus YIR030C, strain dcg1, stronger effect = lower value 0.965 | S. cerevisiae deletion strains, locus YJL092W, strain hpr5, stronger effect = lower value 0.963 | S. cerevisiae deletion strains, locus YJL095W, strain BCK1 (second series), stronger effect = lower value 0.945 | S. cerevisiae deletion strains, locus YJL095W, strain BCK1, stronger effect = lower value 0.96 | S. cerevisiae deletion strains, locus YJL115W, strain asf1, stronger effect = lower value 0.976 | S. cerevisiae deletion strains, locus YJL129C, strain trk1, stronger effect = lower value 0.965 | S. cerevisiae deletion strains, locus YJL134W, strain LCB3, stronger effect = lower value 0.99 | S. cerevisiae deletion strains, locus YJL154C, strain vps35, stronger effect = lower value 0.966 | S. cerevisiae deletion strains, locus YJL164C, strain tpk1, stronger effect = lower value 1 | S. cerevisiae deletion strains, locus YJL166W, strain qcr8, stronger effect = lower value 1 | S. cerevisiae deletion strains, locus YJL168C, strain set2, stronger effect = lower value 0.966 | S. cerevisiae deletion strains, locus YJL187C, strain SWE1 (second series), stronger effect = lower value 0.982 | S. cerevisiae deletion strains, locus YJR043C, strain POL32, stronger effect = lower value 1.04 | S. cerevisiae deletion strains, locus YKL009W, strain mrt4, stronger effect = lower value 0.963 | S. cerevisiae deletion strains, locus YKL068W, stronger effect = lower value 0.987 | S. cerevisiae deletion strains, locus YKL085W, strain MDH1 (second series), stronger effect = lower value 0.985 | S. cerevisiae deletion strains, locus YKL085W, strain MDH1, stronger effect = lower value 0.985 | S. cerevisiae deletion strains, locus YKL160W, strain elf1, stronger effect = lower value 0.943 | S. cerevisiae deletion strains, locus YKR001C, strain vps1, stronger effect = lower value 0.968 | S. cerevisiae deletion strains, locus YKR026C, strain gcn3, stronger effect = lower value 0.993 | S. cerevisiae deletion strains, locus YKR091W, strain srl3, stronger effect = lower value 0.97 | S. cerevisiae deletion strains, locus YLL001W, strain dnm1, stronger effect = lower value 1.01 | S. cerevisiae deletion strains, locus YLL026W, stronger effect = lower value 0.997 | S. cerevisiae deletion strains, locus YLL041C, strain sdh2, stronger effect = lower value 0.96 | S. cerevisiae deletion strains, locus YLR027C, strain aat2, stronger effect = lower value 0.997 | S. cerevisiae deletion strains, locus YLR039C, strain RIC1, stronger effect = lower value 0.991 | S. cerevisiae deletion strains, locus YLR058C, strain SHM2, stronger effect = lower value 0.984 | S. cerevisiae deletion strains, locus YLR102C, strain apc9, stronger effect = lower value 0.982 | S. cerevisiae deletion strains, locus YLR221C, strain rsa3, stronger effect = lower value 1.01 | S. cerevisiae deletion strains, locus YLR258W, strain gsy2, stronger effect = lower value 0.962 | S. cerevisiae deletion strains, locus YLR262C, strain YPT6 (second series), stronger effect = lower value 0.985 | S. cerevisiae deletion strains, locus YLR262C, strain YPT6, stronger effect = lower value 0.986 | S. cerevisiae deletion strains, locus YLR268W, strain sec22, stronger effect = lower value 0.965 | S. cerevisiae deletion strains, locus YLR320W, strain mms22, stronger effect = lower value 1.01 | S. cerevisiae deletion strains, locus YLR330W, strain CHS5, stronger effect = lower value 0.99 | S. cerevisiae deletion strains, locus YLR342W, strain FKS1 (second series), stronger effect = lower value 1.02 | S. cerevisiae deletion strains, locus YLR342W, strain FKS1, stronger effect = lower value 0.977 | S. cerevisiae deletion strains, locus YLR357W, strain rsc2, stronger effect = lower value 0.994 | S. cerevisiae deletion strains, locus YLR370C, strain arc18, stronger effect = lower value 0.99 | S. cerevisiae deletion strains, locus YLR371W, strain rom2, stronger effect = lower value 0.96 | S. cerevisiae deletion strains, locus YLR384C, strain iki3, stronger effect = lower value 1.01 | S. cerevisiae deletion strains, locus YLR418C, strain cdc73, stronger effect = lower value 0.974 | S. cerevisiae deletion strains, locus YML016C, strain PPZ1, stronger effect = lower value 0.989 | S. cerevisiae deletion strains, locus YML032C, strain rad52, stronger effect = lower value 0.981 | S. cerevisiae deletion strains, locus YML120C, strain ndi1, stronger effect = lower value 0.979 | S. cerevisiae deletion strains, locus YML124C, strain tub3, stronger effect = lower value 0.973 | S. cerevisiae deletion strains, locus YMR058W, strain fet3, stronger effect = lower value 0.988 | S. cerevisiae deletion strains, locus YMR078C, strain ctf18, stronger effect = lower value 0.958 | S. cerevisiae deletion strains, locus YMR125W, strain sto1, stronger effect = lower value 0.97 | S. cerevisiae deletion strains, locus YMR129W, stronger effect = lower value 0.975 | S. cerevisiae deletion strains, locus YMR205C, strain PFK2, stronger effect = lower value 1.01 | S. cerevisiae deletion strains, locus YMR223W, strain ubp8, stronger effect = lower value 0.977 | S. cerevisiae deletion strains, locus YMR231W, strain pep5, stronger effect = lower value 0.987 | S. cerevisiae deletion strains, locus YMR263W, strain SAP30, stronger effect = lower value 0.979 | S. cerevisiae deletion strains, locus YMR307W, strain GAS1, stronger effect = lower value 1.03 | S. cerevisiae deletion strains, locus YNL067W, strain RPL9B, stronger effect = lower value 0.961 | S. cerevisiae deletion strains, locus YNL071W, strain lat1, stronger effect = lower value 0.993 | S. cerevisiae deletion strains, locus YNL128W, strain TEP1, stronger effect = lower value 0.973 | S. cerevisiae deletion strains, locus YNL153C, strain GIM3, stronger effect = lower value 0.981 | S. cerevisiae deletion strains, locus YNL209W, strain ssb2, stronger effect = lower value 0.98 | S. cerevisiae deletion strains, locus YNL233W, strain BNI4, stronger effect = lower value 0.965 | S. cerevisiae deletion strains, locus YNL248C, strain rpa49, stronger effect = lower value 0.907 | S. cerevisiae deletion strains, locus YNL250W, strain rad50, stronger effect = lower value 0.962 | S. cerevisiae deletion strains, locus YNL271C, strain bni1, stronger effect = lower value 0.962 | S. cerevisiae deletion strains, locus YNL298W, strain CLA4, stronger effect = lower value 0.966 | S. cerevisiae deletion strains, locus YNL307C, strain MCK1, stronger effect = lower value 0.981 | S. cerevisiae deletion strains, locus YNL322C, strain KRE1 (second series), stronger effect = lower value 0.96 | S. cerevisiae deletion strains, locus YNR049C, strain mso1, stronger effect = lower value 0.968 | S. cerevisiae deletion strains, locus YNR052C, strain pop2, stronger effect = lower value 0.966 | S. cerevisiae deletion strains, locus YOL012C, strain htz1 0.786 | S. cerevisiae deletion strains, locus YOL147C, strain pex11, stronger effect = lower value 0.971 | S. cerevisiae deletion strains, locus YOR001W, strain rrp6, stronger effect = lower value 1.04 | S. cerevisiae deletion strains, locus YOR061W, strain CKA2, stronger effect = lower value 0.993 | S. cerevisiae deletion strains, locus YOR069W, strain VPS5, stronger effect = lower value 0.986 | S. cerevisiae deletion strains, locus YOR070C, strain gyp1, stronger effect = lower value 0.988 | S. cerevisiae deletion strains, locus YOR080W, strain dia2, stronger effect = lower value 0.957 | S. cerevisiae deletion strains, locus YOR083W, strain WHI5, stronger effect = lower value 0.914 | S. cerevisiae deletion strains, locus YOR106W, strain vam3, stronger effect = lower value 0.942 | S. cerevisiae deletion strains, locus YOR136W, strain idh2, stronger effect = lower value 0.986 | S. cerevisiae deletion strains, locus YOR144C, strain elg1, stronger effect = lower value 0.972 | S. cerevisiae deletion strains, locus YOR184W, strain ser1, stronger effect = lower value 0.979 | S. cerevisiae deletion strains, locus YOR265W, strain rbl2, stronger effect = lower value 0.989 | S. cerevisiae deletion strains, locus YOR270C, strain vph1, stronger effect = lower value 0.939 | S. cerevisiae deletion strains, locus YOR290C, strain snf2, stronger effect = lower value 0.962 | S. cerevisiae deletion strains, locus YOR316C, strain cot1, stronger effect = lower value 0.98 | S. cerevisiae deletion strains, locus YPL051W, strain arl3, stronger effect = lower value 0.992 | S. cerevisiae deletion strains, locus YPL078C, strain atp4, stronger effect = lower value 0.953 | S. cerevisiae deletion strains, locus YPL106C, strain sse1, stronger effect = lower value 0.982 | S. cerevisiae deletion strains, locus YPL240C, strain hsp82, stronger effect = lower value 1.01 | S. cerevisiae deletion strains, locus YPR119W, strain clb2, stronger effect = lower value 0.973 | S. cerevisiae deletion strains, locus YPR141C, strain kar3, stronger effect = lower value 0.961 | S. cerevisiae deletion strains, locus YPR163C, strain tif3, stronger effect = lower value 0.981 | S. cerevisiae deletion strains, locus YPR167C, strain met16, stronger effect = lower value 0.962 | S. cerevisiae deletion strains, strain wtn01, stronger effect = lower value 0.963 | S. cerevisiae strains, strain wild type, stronger effect = lower value 0.995
